The source of these data is PubChem BioAssay (Tox21).

SMILES strings stand for the structures. “And” between values parts separate entries of the source, which are not always exact repeats. Equal entries are not always repeated. Inconclusive results are not listed. The source made the active and inactive calls. The call rests on the fitted dose curve; in most records, active means well fitted inhibition curve with a large enough effect in the signal ratio in the repeat runs (not every such curve was filed as active); inconclusive means weak or mixed curves; inactive means flat fitted curve, though single readings scatter; the % refers to the signal ratio.
On the % scale 0 is the no-effect control and ±100 the full control effect; potency means the concentration at half of the fitted maximal effect.

The target of the assay is Progesterone receptor (Homo sapiens) (UniProt P06401). Put plainly: qHTS assay to identify small molecule antagonists of the progesterone receptor (PR) signaling pathway (AID 1346795). As to conditions: PR-UAS-bla HEK293T, beta-lactamase FRET ratio, 16 h; series mostly up to 92.4 µM. An excerpt: National Center for Advancing Translational Sciences [NCATS]
Chain of Progesterone receptor (Homo sapiens) (P06401 whole entry, looked up): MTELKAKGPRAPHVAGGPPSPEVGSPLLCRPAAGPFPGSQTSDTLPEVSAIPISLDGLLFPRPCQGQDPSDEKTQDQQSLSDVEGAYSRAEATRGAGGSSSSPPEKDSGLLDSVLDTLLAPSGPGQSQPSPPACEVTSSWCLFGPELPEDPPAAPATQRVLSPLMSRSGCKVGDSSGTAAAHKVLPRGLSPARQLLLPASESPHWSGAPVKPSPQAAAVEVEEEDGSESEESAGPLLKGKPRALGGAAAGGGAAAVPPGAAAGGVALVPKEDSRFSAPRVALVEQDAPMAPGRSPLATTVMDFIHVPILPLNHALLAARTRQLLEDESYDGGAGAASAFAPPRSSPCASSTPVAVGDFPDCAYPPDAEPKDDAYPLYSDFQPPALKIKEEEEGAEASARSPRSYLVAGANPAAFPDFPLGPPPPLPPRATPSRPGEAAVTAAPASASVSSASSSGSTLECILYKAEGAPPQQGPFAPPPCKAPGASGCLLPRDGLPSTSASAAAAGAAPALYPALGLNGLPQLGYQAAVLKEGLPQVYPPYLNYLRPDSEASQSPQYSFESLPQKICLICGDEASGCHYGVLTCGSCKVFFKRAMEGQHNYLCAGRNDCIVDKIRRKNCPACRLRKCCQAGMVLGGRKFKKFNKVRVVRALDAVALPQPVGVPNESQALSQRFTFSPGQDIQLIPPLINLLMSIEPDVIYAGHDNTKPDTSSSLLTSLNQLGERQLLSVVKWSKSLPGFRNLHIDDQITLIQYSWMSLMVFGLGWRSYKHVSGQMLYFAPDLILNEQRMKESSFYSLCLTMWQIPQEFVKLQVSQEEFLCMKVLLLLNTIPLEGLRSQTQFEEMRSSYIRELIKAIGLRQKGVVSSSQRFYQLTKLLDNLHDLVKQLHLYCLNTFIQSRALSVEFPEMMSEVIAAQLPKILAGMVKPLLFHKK
NIH Chemical Genomics Center [NCGC]
U.S. Environmental Protection Agency [EPA]
National Institutes of Environmental Health Sciences [NIEHS]
National Toxicology Program [NTP]
U.S. Food and Drug Administration [FDA]
Progesterone receptor (PR), a nuclear hormone receptor, plays an important role in development, metabolic homeostasis and reproduction. […] Endocrine disrupting chemicals (EDCs) and their interactions with steroid hormone receptors like PR causes disruption of normal endocrine function. To identify the compounds that inhibit PR signaling, a PR-UAS-bla GripTite cell line i.e. PR-UAS-bla HEK293T (Invitrogen, Carlsbad, CA, USA) containing a beta-lactamase reporter gene under the control of an Upstream Activator Sequence (UAS) was used to screen Tox21 10K compound library.
Tox21 Assay Protocol Summary:
PR-UAS-bla HEK293T cells were dispensed at 3,000 cells/4 uL of assay medium containing 2% charcoal stripped FBS per well into black wall/clear-bottom 1536-well plates using a Multidrop Combi (ThermoFisher Scientific, Waltham, MA) dispenser. After the assay plates were incubated at a 37C and 5% CO2 for 6 hr, 23 nL of compounds dissolved in DMSO, positive controls or DMSO only was transferred to the assay plate by a Pintool station (Kalypsys, San Diego, CA), followed by addition of 1 uL (1nM as final concentration) of Promegestone (R5020) in assay medium using a BioRAPTR FRD (Flying Reagent Dispenser, Aurora Discovery, San Diego, CA). The plates were incubated at 37C and 5% CO2 for 16 hr. Then 1 uL of LiveBLAzer B/G FRET substrate was added using a FRD. After the plates were incubated at room temperature for 2 hours, fluorescence intensity was measured by an Envision plate reader (PerkinElmer, Shelton, CT).
As to `Cc1nc(-c2ccc3c(c2)CCN(CCC2CCC(NC(=O)/C=C/c4ccc(F)cc4)CC2)CC3)no1` (stereo not given), the Potency result is “inactive”.
On the same count and under the same terms, the entry for `CSc1ccc(C(=O)c2[nH]c(=O)[nH]c2C)cc1` is “inactive”; for `CC(C)c1ccc2c(c1)CC[C@H]1[C@](C)(CN)CCC[C@]21C` it is “inactive”.
In the case of `CC(NN)c1ccccc1` (stereo not given), the activity change, negative = inhibition was -2.01% [at 18.9 µM] (inactive).
Take `O=C1CCCCCN1SSN1CCCCCC1=O`: the Potency result was “inactive”.
Regarding `CC(C)=CCOc1ccc(/C=C/C(=O)c2ccc(OCC=C(C)C)cc2OCC(=O)O)cc1`, the Potency was 26.6 µM (active).
On the same count and under the same terms, for `N#CSc1ccc(N)c([N+](=O)[O-])c1` the value was 30.8 µM (active); for `CCCCCCOC(=O)c1ccc(O)cc1`, 38.6 µM (active) and 21.7 µM (active).
On to `COc1cc(-c2ccc(N=C=O)c(OC)c2)ccc1N=C=O`, for which the Potency entry was “inactive”.
Same read-out and setting: for `O=C1CCCc2c1cc1ccc3cccc4ccc2c1c34` the value was 3.48 µM (active); for `C/C(=C(/OCCOc1ccc(Cl)cc1)c1ccc(Cl)cc1Cl)n1ccnc1`, 8.41 µM (active); for `CCCCCCCC(=O)[O-].CCCCCCCC(=O)[O-].[Zn+2]`, “inactive”.
Still for that read-out and setting: the entry for `C[C@H]1[C@H]2CC[C@H]3[C@@H]4CC=C5C[C@@H](N(C)C)CC[C@]5(C)[C@H]4CC[C@]23CN1C` is “inactive”.
For `CCCCCCCCCCCCCCCC[N+](C)(C)CCN(Cc1ccc(OC)cc1)c1ncccn1`, the Potency entry was “inactive”.
Still for that read-out and setting: for `CCCCN1CCCC[C@H]1C(=O)Nc1c(C)cccc1C` the value was “inactive”; for `O=C(Oc1ccccc1)c1ccccc1C(=O)Oc1ccccc1`, 24.3 µM (active); for `O=S1(=O)CC(Cl)(Cl)C(Cl)(Cl)C1`, 6.86 µM (active).
Take `Cc1cc(C2CCCCC2)n(O)c(=O)c1`: the Potency was 3.35 µM (active).
Same read-out and setting: the figure for `NC(=O)C1(N2CCCCC2)CCN(CCCN2c3ccccc3CCc3ccc(Cl)cc32)CC1` is 23.7 µM (active); for `CCC(C)(C)C1CCCCC1OC(C)=O` (stereo not given) it is “inactive”.
On to `CCCCCCCCCOC(=O)c1ccc(O)cc1`, for which the Potency is 24 µM (active).
On the same count and under the same terms, for `COc1cc(-c2nc(NC(=O)c3cc4cc(C)cc(C)c4n3CC(=O)O)sc2CCC2CCCCC2)c(OC)cc1Cl` the value was 12.5 µM (active); for `O=C1c2c(O)ccc(Nc3ccc(CCO)cc3)c2C(=O)c2c([N+](=O)[O-])ccc(O)c21`, “inactive”; for `On1ccccc1=S`, 0.539 µM (active).
For the molecule `O=C1Cc2cc(CCN3CCN(c4nsc5ccccc45)CC3)c(Cl)cc2N1`, the Potency result was “inactive”.
On to `COc1cccc(N)c1`, for which the Potency result was “inactive”.
Same read-out and setting: the figure for `CCN1/C(=C/C=C/c2sc3ccccc3[n+]2CC)Sc2ccccc21` is 11.6 µM (active); for `O=C(O)c1c(Cl)cccc1Cl` it is “inactive”.
Same read-out and setting: for `OCc1c[nH]c2ccccc12` the value was 25.8 µM (active); for `CN(C)C(=O)C1(N2CCCCC2)CCN(CC[C@@]2(c3ccc(Cl)c(Cl)c3)CN(C(=O)c3ccccc3)CCO2)CC1`, 50.9 µM (active).
Take `CC(=O)N1CCN(c2ccc(OC[C@H]3CO[C@](Cn4ccnc4)(c4ccc(Cl)cc4Cl)O3)cc2)CC1`: the Potency is 13.7 µM (active).
Regarding `O=C1C=CC(=O)N1c1ccc(Cc2ccc(N3C(=O)C=CC3=O)cc2)cc1`, the Potency entry was “inactive”.
Still for that read-out and setting: for `CC1=C(/C=C/C(C)=C/C=C/C(C)=C/C=O)C(C)(C)CCC1` the value was 54.2 µM (active); for `CCC(N)(CO)CO`, “inactive”.
Take `CCN(C(=O)N(CC)c1ccccc1)c1ccccc1`: the Potency was 30.6 µM (active).
For the molecule `N=C1C=CC(=C(c2ccc(N)cc2)c2ccc(N)cc2)C=C1`, the Potency result is “inactive”.
On the same count and under the same terms, the entry for `COC(=O)C1=C(C)NC(C)=C(C(=O)OCCc2ccc(N3CCN(C(c4ccccc4)c4ccccc4)CC3)cc2)C1c1cccc([N+](=O)[O-])c1` (stereo not given) is “inactive”.
Regarding `Nc1ccc(N)c2ccccc12`, the Potency is 54.4 µM (active).
With `Cc1cc(O)c2ccccc2c1O`, the Potency was 23.7 µM (active).
As for `CCCCCCCCCCCC(=O)NCCCN(C)C`, the Potency was 61.1 µM (active).
